Out of some 290,000 compounds screened, about 4,200 (1.4%) were called active. Many of the other results were omitted from the sample, so actives are more common in it than they were. Values without a mark were called inactive.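 How the source made its calls: active means binding response more than 3 SD above or below the average of its plate-row segment, actives on both sides; inconclusive means wells at one plate position flagged as instrument error; inactive means the rest.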
target: Mitogen-activated protein kinase kinase kinase 3 (Homo sapiens) (UniProt Q99759); test: modulators of MEKK3-MEK5 PB1 binding, primary screen, biochemical, wildtype MEKK3, multiplex bead flow cytometry, Alexa488-MEK5 (AID 1529); conditions: bead-based flow cytometry, Alexa488-MEK5 binding to MEKK3; at 10 µM; actives lie on both sides; 0 = blocked by unlabeled MEK5, 100 = vehicle;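 further: Alexa488 bead fluorescence after subtracting the streptavidin-only scavenger bead signal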
Sequence (Q99759 whole entry, looked up): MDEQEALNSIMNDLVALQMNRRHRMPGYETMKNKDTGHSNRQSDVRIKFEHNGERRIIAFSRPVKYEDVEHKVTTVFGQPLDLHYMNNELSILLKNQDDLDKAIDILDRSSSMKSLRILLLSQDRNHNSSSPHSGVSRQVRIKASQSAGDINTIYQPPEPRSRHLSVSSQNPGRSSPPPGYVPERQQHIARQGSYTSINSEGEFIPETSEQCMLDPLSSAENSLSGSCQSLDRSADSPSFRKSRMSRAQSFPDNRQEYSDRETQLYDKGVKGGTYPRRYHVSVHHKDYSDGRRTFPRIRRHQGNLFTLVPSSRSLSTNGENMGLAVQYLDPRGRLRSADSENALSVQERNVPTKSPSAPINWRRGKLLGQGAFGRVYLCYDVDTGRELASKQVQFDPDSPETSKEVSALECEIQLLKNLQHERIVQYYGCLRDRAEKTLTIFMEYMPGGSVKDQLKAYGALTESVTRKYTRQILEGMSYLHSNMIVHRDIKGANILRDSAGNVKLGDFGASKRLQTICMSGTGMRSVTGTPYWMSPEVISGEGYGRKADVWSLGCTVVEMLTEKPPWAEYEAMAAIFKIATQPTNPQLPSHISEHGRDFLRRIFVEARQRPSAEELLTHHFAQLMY

| Structure (SMILES) | binding response (% of control) |
| --- | --- |
| COCc1ccc(C(=O)NC2CC(C)(C)Cc3c2cnn3-c2ccc(C)cc2)o1 (centres undefined) | 97% |
| COc1cc(NC(=O)c2cccnc2SC)cc(OC)c1 | 110% |
| Cc1ccc(CN(CC(=O)NC2CCCCC2)C(=O)c2csnn2)cc1 | 103% |
| CC1(C)CC[C@]2(C(=O)O)CC[C@]3(C)C(=CCC4[C@@]5(C)CC[C@H](O)C(C)(C)C5[C@H](O)C[C@]43C)[C@@H]2C1 (some centres undefined) | 101% |
| COc1ccccc1N=Cc1c(O)c2ccccc2oc1=O | 121% |
| Cc1noc(C)c1S(=O)(=O)Nc1ccc(C(=O)O)cc1 | 98% |
| CC1=C(N2CCN(c3ncccn3)CC2)CCC1=O | 103% |
| O=C(Nc1ccc2c(c1)CCC2)c1ccc(Br)s1 | 86% |
| Cc1[nH]c(=O)c(C(=O)/C=C/c2ccccc2)c2c1CCCC2 | 107% |
| COc1ccccc1NC(=S)N1CCN(c2ccc(F)cc2)CC1 | 45% [inhibitor] (active) |
| Cc1[nH]c2ccc(C(=O)N3CCN(C)CC3)cc2c1C | 99% |
| CCOC(=O)Cc1csc(NC(=O)CSc2nc(C)cc(=O)[nH]2)n1 | 58% [inhibitor] (active) |
| CC(C)(C)c1nnc(NC(=O)C2c3ccccc3Oc3ccccc32)s1 | 45% [inhibitor] (active) |
| CC(=O)Nc1ccc(-c2csc(NC(=O)Nc3ccccc3)n2)cc1 | 101% |
| Cn1c(SCc2nc3ccccc3s2)nnc1-c1ccc2c(c1)OCO2 | 19% [inhibitor] (active) |
| COc1ccccc1CC(=O)Nc1ccc(F)cc1F | 106% |
| COc1ccc(OCCCCN2CCC(C)CC2)cc1 | 108% |
| Cc1ccc2nc(Nc3ncc4c(n3)CC(C)(C)CC4=O)nc(C)c2c1 | 102% |
| COc1ccc(-n2cc(-c3ccccc3)c3c(=S)nc[nH]c32)cc1 | 101% |
| CN(C)/C=C/c1c(C#N)c(=O)ncn1Cc1ccccc1 | 103% |

| Structure (SMILES) | binding response (% of control) |
| --- | --- |
| CCCCN1C(=O)/C(=C(/C#N)C(N)=O)c2ccccc21 | 146% (active) |
| CC(C)CC(=O)NC(=S)NCc1ccccc1 | 141% (active) |
| CC(C)Nc1nnc(SCC(=O)/C=C2\N(C)c3ccccc3C2(C)C)s1 | 101% |
| COc1ccc(C(=O)OCC(=O)Nc2cccc(C(C)=O)c2)cc1OC | 100% |
| CC(=O)N(C)c1ccc(NC(=O)Nc2cccc3ccccc23)cc1 | 103% |
| Clc1ccc(-n2nnnc2-c2cnc(-c3ccccn3)nc2-c2cccs2)cc1 | 100% |
| C=CCN1C(=NC(=O)COc2ccccc2)SC2CS(=O)(=O)CC21 (centres undefined) | 102% |
| Cc1ccccc1N1CCN(C2CCCN(C(=O)c3ocnc3C)C2)CC1 (centres undefined) | 106% |
| CCOc1ccccc1NC(=O)C1CCCN(S(=O)(=O)c2ccccc2)C1 (centres undefined) | 100% |
| CC1CCC2(CC1)NC(=O)N(CC(=O)c1ccc3c(c1)OCO3)C2=O (centres undefined) | 99% |
| CCOC(=O)c1cc2occc2n1CC(=O)NC1CCC(C)CC1 (centres undefined) | 104% |
| Cn1c2ccccc2c(=O)c2c(=O)n(Cc3ccco3)c(COc3ccccc3)nc21 | 130% (active) |
| C/C(=N\Nc1ncc(Cl)cc1Cl)c1cccs1 | 103% |
| COc1ccc(N(C(=O)c2snc(C(N)=O)c2N)C(C(=O)NC2CCCC2)c2ccco2)cc1OC (centres undefined) | 101% |
| O=C(N/N=C/c1ccc(OCc2ccccc2)cc1)c1ccc(O)cc1 | 119% |
| CCOC(=O)CNC(=O)CSc1ncccc1-c1nc2ccccc2[nH]1 | 108% |
| CC(C)(C)NC(=O)/C(=C/c1cccnc1)NC(=O)c1ccco1 | 101% |
| O=C(CNC(=O)C(c1ccccc1)c1ccccc1)N/N=C\c1ccc2c(c1)OCO2 | 104% |
| CCOC(=O)c1ccc(NC(=S)Nc2cc(C)cc(C)n2)cc1 | 77% |
| O=C(CSc1nccc(=O)[nH]1)Nc1ccc(N2CCOCC2)c(Cl)c1 | 99% |

| Structure (SMILES) | binding response (% of control) |
| --- | --- |
| CCOC(=O)C(NS(=O)(=O)c1ccc(C)cc1)(C(F)(F)F)P(=O)(OCC(C)C)OCC(C)C (centres undefined) | 140% (active) |
| COC(=O)[C@@H]1CC(O)CN1C(=O)C12CC3CC(CC(C3)C1)C2 (some centres undefined) | 96% |
| CC1(C)C2CC[C@]3(C)C(CC=C4[C@@H]5C[C@@](C)(CO)CC[C@]5(C(=O)O)CC[C@]43C)[C@@]2(C)CC[C@@H]1O (some centres undefined) | 105% |
| COc1ccc(NCCc2ccccn2)cc1 | 108% |
| COc1cccc(NC(=O)CN(C)C(=O)/C=C/c2cc(OC)ccc2OC)c1 | 151% (active) |
| O=C(O)c1cccnc1NC1CCCC1 | 80% [inhibitor] (active) |
| C=CCOC(=O)C1=C[C@H](c2ccc(Br)cc2)C[C@H](OCCCCO)O1 | 99% |
| COc1ccc(C(=O)C[n+]2ccc(C)cc2)cc1 | 134% (active) |
| O=C(Cc1cc(=O)[nH][nH]1)N/N=C/c1ccccc1[N+](=O)[O-] | 121% |
| CC(=O)O[C@H]1c2ccccc2-c2ccccc2[C@@H]1OC(C)=O | 104% |
| O=C(CN1C(=O)CSC1=O)N1CCCC(Nc2ccc(F)cc2)C1 (centres undefined) | 102% |
| O=C(NC(Cc1c[nH]c2ccccc12)C(=O)O)/C(=C/c1ccco1)NC(=O)c1ccccc1 (centres undefined) | 101% |
| O=C(COC(=O)CNC(=O)c1ccco1)Nc1ccc(F)cc1 | 65% [inhibitor] (active) |
| CC(=O)c1ccc(NC(=S)NC(=O)CC(C)C)cc1 | 104% |
| Cc1ccc(S(=O)(=O)N2CCC3(CC2)OCCO3)c(C)c1 | 101% |
| COc1ccc(OCC(=O)NNC(=O)c2cccc(C)c2)cc1 | 103% |
| Cc1nc2ccc(S(=O)(=O)NC(C(=O)N3CCCCCC3)C(C)C)cc2s1 (centres undefined) | 105% |
| COc1cc(CC(=O)N/N=C/c2ccccc2)c([N+](=O)[O-])cc1OC | 134% (active) |
| CCC(C)NC(=O)C1c2ccccc2Oc2ccccc21 (centres undefined) | 71% |

From PubChem BioAssay AID1529 (NMMLSC, 2009)
